# Most compounds without a hit are left out; they make up all but 2.9% or so of the library.
# PLC-gamma1 inh: PLC-gamma1 enzyme inhibitors, primary screen, biochemical, fluorescence, purified enzyme; fluorogenic substrate; inhibition, % at 12.2 µM; 1-phosphatidylinositol 4,5-bisphosphate phosphodiesterase gamma-1 (Homo sapiens), P19174; 370,000 tested, 0.84% active; in the data active = inhibition above about 9.5%
# proKLK7 act: proKLK7 zymogen activators, primary screen, biochemical, fluorescence intensity | Kallikrein-7 (Homo sapiens), P49862 | 370,000 tested, 0.9% active | purified proKLK7, EDANS-DABCYL substrate fluorescence; 100% is mature enzyme control, 0% vehicle | AID 652039, 2013 | activation, % at 7 µM;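 active = activation above the mean of all tested compounds plus 3 SD, computed per campaign excluding outliers beyond control limits, cut at about 13% in these data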
# ADAM17 inh: ADAM17 inhibitors, primary screen, biochemical, QFRET | 370,000 tested, 0.83% active | Disintegrin and metalloproteinase domain-containing protein 17 (Homo sapiens), P78536 | inhibition, % at 6.95 µM | recombinant ADAM17, EDANS/DABCYL FRET peptide cleavage;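 active = inhibition above the mean of compounds lying between control limits plus 3 SD, set per campaign, cut at about 8.5% in these data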
# PLC-beta3 inh: human PLC-beta3 inhibitors, primary screen, biochemical, fluorescence | Purified PLC-beta3, fluorogenic substrate | inhibition, % at 12.2 µM | 370,000 tested, 0.18% active | AID 720704, 2013; in the data active = inhibition above about 11%
# ADAM10 inh: human ADAM10 inhibitors, primary screen, biochemical, QFRET, HTS | Disintegrin and metalloproteinase domain-containing protein 10 (Homo sapiens), O14672 | recombinant ADAM10, EDANS/DABCYL FRET peptide cleavage, 3 h | 370,000 tested, 0.62% active | inhibition, % at 7 µM;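 active = inhibition above a per-campaign cutoff equal to the mean of compounds falling between control-based bounds plus 3 SD, cut at about 20% in these data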
# Target sequence (O14672 214-748 limits assumed): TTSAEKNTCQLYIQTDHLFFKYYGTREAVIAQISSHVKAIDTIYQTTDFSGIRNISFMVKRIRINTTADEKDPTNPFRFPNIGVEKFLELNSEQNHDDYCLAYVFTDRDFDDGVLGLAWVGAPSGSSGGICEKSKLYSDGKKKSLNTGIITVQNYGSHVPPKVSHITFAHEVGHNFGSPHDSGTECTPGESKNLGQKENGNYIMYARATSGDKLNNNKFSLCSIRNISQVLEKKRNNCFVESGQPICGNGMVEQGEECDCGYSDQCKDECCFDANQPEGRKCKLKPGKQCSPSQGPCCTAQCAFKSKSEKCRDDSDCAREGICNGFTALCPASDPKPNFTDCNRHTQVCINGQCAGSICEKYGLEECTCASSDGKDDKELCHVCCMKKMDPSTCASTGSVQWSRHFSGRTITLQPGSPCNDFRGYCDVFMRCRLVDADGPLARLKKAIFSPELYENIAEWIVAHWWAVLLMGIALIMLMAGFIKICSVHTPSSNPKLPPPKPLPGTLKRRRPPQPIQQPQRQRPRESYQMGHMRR
# KLK7 act conf: proKLK7 zymogen activators, confirmation, biochemical, fluorescence intensity, triplicate | 3,200 tested, 68% active | shares compounds with proKLK7 act | purified proKLK7, EDANS-DABCYL substrate fluorescence; scaled: vehicle 0, mature enzyme 100 | activation, % at 7 µM;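 active = activation, as change over the incubation, above the mean of all tested compounds plus 3 SD, cut at about 13% in these data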
# EDANS-DABCYL int: EDANS-DABCYL substrate optical interference, artefact control for kallikrein-7 zymogen activator project, biochemical, fluorescence intensity, high throughput. AID 686952, 2013. shares compounds with proKLK7 act. activation, % at 7 µM. 3,200 tested, 80% active. no enzyme, 4 h; solvent 0%, active enzyme control 100%;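 active = activation above the all-compound mean plus 3 SD, ignoring values outside control-based bounds, cut at about 4.8% in these data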;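 also: value is the 4 h activation minus the activation read at time zero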
# EDANS interf: optically interferes with EDANS-DABCYL fluorescence, kallikrein-7 activator counter-screen | 250 tested, 20% active | EDANS-DABCYL peptide fluorescence interference, no enzyme | EC50, µM | AID 720493 | shares compounds with proKLK7 act;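 active = compounds that raise the fluorescence signal in this interference counterscreen, with EC50 at or below 10 µM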;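 also: intact quenched peptide substrate alone read at 355 nm excitation and 520 nm emission; signal is fluorescence gain from T0 to T4 after four hours at room temperature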
# Numbers stand for hits; 0 = inactive; - = no result given.
SMILES,PLC-gamma1 inh,proKLK7 act,ADAM17 inh,PLC-beta3 inh,ADAM10 inh,KLK7 act conf,EDANS-DABCYL int,others
O=C1c2ccccc2NC(c2cccc(F)c2)N1Cc1ccccc1 (stereo not drawn),0,0,0,0,0,-,-,
COc1ccc(-c2c(C)oc3c(CN4CCCCC4C)c(O)ccc3c2=O)cc1 (stereo not drawn),0,41,0,0,0,50,52,
COc1ccc(-c2cc(=O)c3ccccc3[nH]2)cc1,0,0,0,0,0,-,-,
CC1(c2nnnn2Cc2ccccc2)CCC(=O)N1Cc1cccnc1 (stereo not drawn),0,0,0,0,0,-,-,
CCOC(=O)c1[nH]c2ccc(C(=O)OC)cc2c1C(=O)OCC,0,0,0,0,0,-,-,
CCCN(CC(=O)Nc1cccc(S(N)(=O)=O)c1)CC(=O)Nc1ccc(F)c(F)c1F,0,0,0,0,0,-,-,
COc1ccc(CCNC(=O)Nc2ccc3c(c2)c(=O)n(C)n3CC=C(C)C)cc1OC,0,26.0,0,0,0,0,5.4,
CC(C)=CCn1c2ccc(NC(=O)Nc3cccnc3)cc2c(=O)n1C,0,20.7,0,0,0,0,9.4,
C/C(=N\NC(=O)c1cc(-c2ccc(C)s2)nc2ccccc12)c1cccnc1,0,65.7,0,0,0,0,0,
CCCCN1CN2Cc3ccc(C)cc3C2CS1(=O)=O (stereo not drawn),0,0,0,0,0,-,-,
O=C(NC1CCCCCC1)c1cc2c(=O)n3ccccc3nc2s1,0,25.1,0,0,0,15.9,7.9,EDANS interf=0
O=C(Cc1cc(=O)oc2cc(O)ccc12)NC(Cc1ccc(Cl)cc1)C(=O)O (stereo not drawn),0,46,0,0,0,65,68,
C=C(C)Cn1c2ccc(NC(=O)CCc3cccnc3)cc2c(=O)n1C,0,20.9,0,0,0,22.6,26.0,
COc1cc(OC)c2ccc(=O)oc2c1,0,89.9,0,0,0,49.2,61.1,
COc1ccccc1C(C)NCC(=O)NCC(=O)Nc1ccc(F)c(F)c1F (stereo not drawn),0,0,0,0,0,-,-,
COC(=O)c1ccc2c(C)c(C(C)(C)O)[nH]c2c1,0,27.6,0,0,0,66.8,63.5,
CCc1cccc2c(C(C)c3ccccc3O)c[nH]c12 (stereo not drawn),0,0,0,0,0,-,-,
Cc1nn(CCc2nn[nH]n2)c2nc(-c3ccc(Br)cc3)cc(C(F)(F)F)c12,0,0,0,0,0,-,-,
COc1ccc(-c2cc3ncnc(Cl)c3s2)cc1,0,27,0,0,0,0,0,
CCc1cc2c(COC(=O)c3cc(S(=O)(=O)N4CCOCC4)ccc3F)cc(=O)oc2cc1O,0,113,0,0,0,446,456,
COc1cc(-c2cc(C(=O)Nc3cc(S(=O)(=O)N4CCOCC4)ccc3C)c3ccccc3n2)cc(OC)c1OC,0,211.0,0,0,0,232.9,315.7,
CCc1ccc2nc3nc(C)cc(C)c3c(N)c2c1,0,32,0,0,0,32,40,
CC1CN(C(=O)c2cc3c(=O)n4ccccc4nc3s2)CC(C)O1 (stereo not drawn),0,26,0,0,0,42,40,
CCc1cc2c(COC(=O)c3cccc(NS(C)(=O)=O)c3)cc(=O)oc2cc1O,0,54,0,0,0,62,55,
CCN(CC)CCN1C(=O)c2ccccc2NC1c1ccccc1F (stereo not drawn),0,74,0,0,0,26,38,
SMILES,PLC-gamma1 inh,proKLK7 act,ADAM17 inh,PLC-beta3 inh,ADAM10 inh,KLK7 act conf,EDANS-DABCYL int,others
Nc1nn2cc(-c3ccccc3)nc2c2ccccc12,0,65.9,0,0,0,55.0,53.4,
CC1CCN(C(=O)c2[nH]cnc2C(=O)N[C@@H](Cc2ccccc2)C(=O)OC(C)(C)C)CC1,0,0,0,0,0,-,-,
Cc1ccccc1NC(=O)/C(C#N)=C\c1ccsc1,0,0,0,0,0,-,-,
CC1=C(C(=O)Nc2ccccn2)C(c2cn(C)nc2C)C2=C(CCCC2=O)N1 (stereo not drawn),0,15,0,0,0,19,21,
Cc1ccc(-c2cc(C(=O)NCCCn3ccnc3)c3ccccc3n2)s1,0,35.3,0,0,0,74.8,75.7,
COc1ccc(S(=O)(=O)NCCc2cn3nc(C)c(C)nc3n2)cc1,0,32,0,0,0,71,77,
O=C(NCCCn1ccnc1)c1cc(-c2ccncc2)nc2ccccc12,0,0,0,0,0,-,-,
CCc1cc2c(=O)c(-c3nc4ccccc4n3C)c(C)oc2c(CN(CC)CC)c1O,0,16,0,0,0,0,11,
Cc1cc(=O)oc2cc(O)cc(O)c12,0,65.8,0,0,0,67.3,76.4,
COCCCNC(=O)C[C@H]1C[C@@]2(C(=O)OC)C(=C[C@H](C(C)C)O[C@@H]2C2CC2)N(Cc2ccccc2)C1=O,0,0,0,0,0,-,-,
